Results as given in the supplement of paper PMC7366291.
Where a name gives a salt, the structure may show the parent alone. ± gives the standard deviation of the averaged measurements.

These compounds were tested on Danio rerio Tg(wt1b:EGFP) embryo, pronephros (assay: pronephric angle neck segment to proximal convoluted tubule (mean of left and right), fold change vs DMSO control; higher = larger pronephric angle). Conditions: 25 µM; exposure: 24-48 hpf.
How it was run: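 In HEPES-buffered E3 with 0.003% PTU and 0.5% DMSO, dechorionated Tg(wt1b:EGFP) zebrafish embryos were exposed to 25 μM compound from 24 to 48 hpf at 28.5°C. Pronephroi were then imaged dorsally at 470 nm in 10 z-slices, in 96-well plates filled with agarose. On maximum projections, a Fiji macro turned 16 manually placed reference points into distances and angles, and values more than 2 SD from the feature mean were excluded. Features are fold changes relative to the mean of DMSO-treated embryos from the same day.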

Row | Structure (SMILES) | pronephric angle neck segment
1 | CC(C)(C)NCC(O)c1cc(Cl)c(N)c(Cl)c1 (centres undefined) [Clenbuterol hydrochloride] | 1 ± 0.067
2 | NCC(O)c1ccc(O)cc1 (racemic) [(+,-)-Octopamine hydrochloride] | 0.987 ± 0.059
3 | C=C(C)[C@@H]1[C@H]2OC(=O)[C@@H]1[C@]1(O)C[C@H]3O[C@]34C(=O)O[C@H]2[C@]14C [Picrotoxinin] | 1.01 ± 0.03
4 | C[N+]12CCC(CC1)C(OC(=O)C(O)(c1ccccc1)c1ccccc1)C2 (centres undefined) [Clidinium bromide] | 0.967 ± 0.022
5 | COc1ccc(CN2CCNCC2)c(OC)c1OC [Trimetazidine dihydrochloride] | 0.982 ± 0.044
6 | CN(C)C(=O)Oc1cc(OC(=O)N(C)C)cc(C(O)CNC(C)(C)C)c1 (centres undefined) [Bambuterol hydrochloride] | 1.01 ± 0.021
7 | CC(C)C[C@H]1C(=O)N2CCC[C@H]2[C@]2(O)O[C@](NC(=O)[C@@H]3C=C4c5cccc6[nH]c(Br)c(c56)C[C@H]4N(C)C3)(C(C)C)C(=O)N12 [Bromocryptine mesylate] | 0.985 ± 0.022
8 | C#C[C@]1(O)CC[C@H]2[C@@H]3CCC4=CC(=O)CC[C@]4(C)[C@H]3CC[C@@]21C [Ethisterone] | 1.065 ± 0.002
9 | CC(=O)O[C@H]1C[C@H](O[C@H]2[C@@H](O)C[C@H](O[C@H]3[C@@H](O)C[C@H](O[C@H]4CC[C@@]5(C)[C@H](CC[C@@H]6[C@@H]5C[C@@H](O)[C@]5(C)[C@@H](C7=CC(=O)OC7)CC[C@]65O)C4)O[C@@H]3C)O[C@@H]2C)O[C@H](C)[C@H]1O[C@@H]1O[C@H](CO)[C@@H](O)[C@H](O)[C@H]1O [Lanatoside C] | 1.01 ± 0.041
